Each structure is given as a SMILES string. Among all 300,000 compounds or so, about 3,600 (1.2%) were called active. The sample holds actives, similar compounds and a random draw of the others, so the mix is not that of the screen. Values without a mark were called inactive. Cut-off read from the data, not from the text of the source: active = activation above about 30% (passing the limit was not always enough); inconclusive = no clear call, values can overlap the other calls.

Results on 88 compounds are retold here after PubChem BioAssay AID743398 (Broad Institute, 2014).

This experiment is described as follows: activation of beta-catenin signaling reporter – cell-based, plate reader, single point, primary screen (AID 743398).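 Note: 0% = neutral control wells and 100% = positive control wells.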 As to conditions: Wnt/beta-catenin reporter cell assay, activator, at 9.35 µM, stronger effect = higher value.
For `CCOC(=O)C(=O)C1C(=O)Nc2ccccc21` (stereo not drawn), the activation was 3.02%.
In the case of `O=C(Nc1c(Cl)c(C2CC2)nn1-c1ccccc1)C(Cl)(Cl)Cl` it was -2.16%; in that of `Cc1cccc(C(=O)OCC(=O)Nc2ccc(F)cc2)c1`, -0.891%.
Regarding `COc1ccc(C2=NN(C(=O)c3cccnc3)C(c3ccccc3)C2)cc1` (stereo not drawn), the activation was 1.72%.
The value for `Cc1cccc(N2C(=O)c3ccc(C(=O)Nc4cccc(C(=O)O)c4)cc3C2=O)c1` was 3.97%; that for `CCOC(=O)c1cc2c(nc1NC(=S)Nc1ccccc1)CC(C)(CC)OC2` (stereo not drawn) was 9.37%; that for `C=CCN=C1NC(c2ccccc2)C(C(=O)OC)=C(C)N1Cc1ccc(C(F)(F)F)cc1` (stereo not drawn) was -8.4%.
Consider `COc1cccc(NC(=O)CN(C)C(=O)CSC(=S)N2CCCC2)c1`, for which the activation is 0.702%.
The value for `Cc1cc(C)nc(Nc2cc([N+](=O)[O-])ccc2C)n1` was -0.166%; that for `O=C(Cc1nc2ccccc2[nH]c1=O)c1ccc(Cl)cc1` was 52.5% (active).
In the case of `CCN(CC)CCN(C)C(c1ccnc2ccccc12)c1nnnn1-c1ccc2c(c1)OCCO2` (stereo not drawn) it was -2.38%; in that of `O=C(NCc1ccc(F)cc1)c1cc(C2CCCCN2C(=O)c2ccccn2)on1` (stereo not drawn), -0.749%; in that of `CC(=O)Nc1ccc(C=CC(=O)c2ccc([N+](=O)[O-])cc2)cc1`, -6.15%.
In the case of `CCOC(=O)N1CCN(C(=O)COc2ccc3oc4c(c3c2)CCCC4)CC1` it was -0.344%; in that of `CCC(=O)Nc1ccc2nn(-c3ccc(F)cc3)nc2c1`, 51% (active).
As for `CSCCC(C(=O)NC(C)(C)C)n1c(-c2ccccc2)nc2ccccc21` (stereo not drawn), the activation was 2.95%.
Consider `O=C(O)c1ccccc1CSc1nc2ccccc2s1`, for which the activation was 2.11%.
In the case of `O=C1N/C(=N\N=C\c2ccco2)SC1Cc1ccc(F)cc1` (stereo not drawn), the activation was 1.16%.
As to `O=C1CC(c2ccccc2)=NN1c1ccc([N+](=O)[O-])cc1`, the activation is 5.66%.
In the case of `O=C(NN=Cc1ccc(N2CCOCC2)cc1)c1cc2ccccc2cc1O`, the activation is -3.76%.
In the case of `Cn1c(=NC(=O)C2CC2)sc2cc(F)cc(F)c21` it was 7.6%; in that of `Cc1cccc(C)c1NC(=O)CNC(=O)c1ccc2c(c1)OCCO2`, 13.2%; in that of `C=CC[C@]12C[C@@]3(O[C@H](c4ccc(C(F)(F)F)cc4)N=C3C[C@H](c3ccc(OC)cc3)[C@H]1C)N(C1CCN(Cc3ccccc3)CC1)C2=O`, -5.8%.
In the case of `CN1C/C(=C/c2cccs2)C(=O)/C(=C\c2cccs2)C1` it was 5.88%; in that of `Cc1cc(/C=C2/SC(=O)N(CC(=O)OC(C)C)C2=O)c(C)n1C`, 32.5% (active).
Take `O=C(/C=C/c1ccc(N2CCOCC2)cc1)c1ccccc1`: the activation is 38.7% (active).
As for `Cc1cc(C)cc(NC(=O)N(C)Cc2ccccc2)c1`, the activation is 46% (active).
Take `Cc1ccc(OCC(=O)Nc2nnc(-c3ccco3)s2)cc1`: the activation is -0.584%.
`OC(c1ccc(Cl)cc1)c1ncc(-c2ccc(Cl)cc2)[nH]1` (stereo not drawn): the activation was 0.492%.
For the compound `Cc1nonc1NC(=O)CSc1nc2ccccc2cc1C#N`, the activation was 24.4%.
For `Cc1ccc2nc(N3CCN(C(=O)c4ccco4)CC3)sc2c1`, the activation is 40% (active).
For the compound `NC(=O)c1ncn([C@@H]2O[C@H](C(=O)O)[C@@H](O)[C@H]2O)n1`, the activation is 3.51%.
On to `O=C(COC(=O)c1ccc(O)cc1O)NC(=O)c1ccccc1`, for which the activation was -3.61%.
As for `CCC(c1nnnn1-c1ccc2c(c1)OCCO2)N1CCN(c2ccc(C(F)(F)F)cn2)CC1` (stereo not drawn), the activation is 0.0485%.
In the case of `O=c1cc(Cn2nnc(-c3ccc(Cl)cc3)n2)nc2sccn12` it was 3.21%; in that of `O=C(CSc1nc2ccccc2[nH]1)c1cccs1`, 58.5% (active); in that of `CNS(=O)(=O)c1ccc(NC(=O)Nc2ccc3c(c2)OCO3)cc1`, 26.8%.
`COCCCNC(=O)c1ccc(-c2c(C)noc2C)c2ccoc12`: the activation is 3.17%.
The value for `CS(=O)(=O)N1CCc2nc(-c3ccccc3)sc2C1` was 35.7% (active); that for `Cc1c(C(=O)N2CCCc3ccccc32)sc2nc(-c3ccccc3)cn12` was 51.4% (active); that for `Cc1ccc([C@H]2N[C@]3(CCCN(Cc4ccccc4)C3=O)[C@H]3C(=O)N(Cc4ccccc4)C(=O)[C@@H]23)cc1` was -1.11%.
With `NC(=O)c1c(NC(=O)c2ccccc2)sc2c1CCCC2`, the activation was 1.12%.
In the case of `Oc1ccc(CN2CCN(c3ncccn3)CC2)cc1`, the activation was -0.601%.
Turning to `CCOC(=O)/C=C/c1ccccc1O`, the activation was -1.18%.
As to `CN(Cc1ccccc1)S(=O)(=O)c1nnc(NC(=O)c2ccccc2F)s1`, the activation is -0.354%.
In the case of `CO/N=C/CC(=O)c1ccc(OC)cc1` it was 61.5% (active); in that of `O=C(CN1CCN(S(=O)(=O)/C=C/c2ccccc2)CC1)Nc1ccc(N2CCOCC2)cc1`, -0.917%.
In the case of `CC1(C)CC(=O)C=C(c2ccc(COC(=O)c3cc(F)cc(F)c3)cc2)C1=O` it was 0.449%; in that of `CC(Sc1ccc(S(=O)(=O)N2CCN(C)CC2)cn1)C(=O)NC1CCCC(C)C1C` (stereo not drawn), -1.63%.
The value for `O=C1/C(=C/c2cccs2)CCC1C1CCCC1` (stereo not drawn) was 39.6% (active); that for `C=CCn1nc(C(=O)OCC)cc1-c1sc(NC(=O)c2ccccc2)nc1C` was -1.67%.
For the compound `CCN(CC)C(=O)CSc1ncnc2c1cnn2-c1ccccc1`, the activation was 61.3% (active).
The value for `CCOC(=O)c1cc(-c2sc(NC(=O)c3ccccc3)nc2C)n(-c2ccc(Br)cc2)n1` was -1.56%; that for `CCOC(=O)[C@]12CCCC=C1N(CCC1=CCCCC1)C(=O)[C@H](CC(=O)N1CCSCC1)C2` was -2.19%; that for `CS(=O)(=O)N1CCC(C(=O)N2CCN(c3ccccc3)CC2)CC1` was -0.44%.
As for `COc1cc(N=Cc2c(O)c3ccccc3oc2=O)c(OC)cc1Cl`, the activation is -0.517%.
The value for `O=C(NCCCNC(=O)c1ccccc1Cl)c1cnccn1` was -1.92%; that for `CC(C)C1CCN(C(=O)C2CCC(=O)N(C3CCCCCC3)C2)CC1` (stereo not drawn) was 0.269%; that for `CCCCCCCCN1C(=O)[C@@H](CC(=O)NCCCC)C[C@@]2(C(=O)OC)C1=C[C@H](C(C)(C)C)O[C@@H]2C` was -3%.
The value for `CCOC(=O)N1CCC(Nc2c(NCCCN3CCN(CC)CC3)c(=O)c2=O)CC1` was 1.91%.
The value for `CCCOc1ccc(F)cc1-c1cc(C(=O)Nc2ccc(F)cc2)[nH]n1` was -2.71%; that for `FC(F)(F)c1ccnc(Oc2ccc(C3=NCCS3)cc2)c1` was 50.4% (active).
With `CCCCNc1cccc2c1S(=O)(=O)N[C@@H](C)CO2`, the activation was -1.25%.
Take `COc1cc(OC)cc(-c2cc3ccc(F)cc3cn2)c1`: the activation is 42.1% (active).
The value for `O=C(Nc1ccc(Cl)cn1)c1ccc2c(c1)OCCO2` was 24.2%; that for `COc1ccc(OC)c(-c2csc(-c3cccs3)n2)c1` was 3.92%.
Regarding `CC[C@H](C)[C@H]1CNC(=O)C(=O)N1CC1CCN(CCc2ccc(OC)c(OC)c2)CC1`, the activation was -3.36%.
For the compound `COc1ccc(-c2cc(C(=O)NCCCn3ccnc3)no2)cc1`, the activation was 6.05%.
In the case of `COc1ccc(-c2ccccc2C2Cc3nnccc3CN2C(=O)Nc2ccccc2)cc1` (stereo not drawn) it was -2.13%; in that of `Cc1ccc(Cl)cc1NC(=O)c1ccccn1`, -3.27%; in that of `O=CNc1cc(-c2ccc(C(=O)N3CCOCC3)cc2)cn2c(-c3ccc(F)cc3)cnc12`, -3.58%.
Take `O=C1c2ccccc2NC(c2ccccc2O)N1NS(=O)(=O)c1ccccc1` (stereo not drawn): the activation is -0.668%.
The value for `C=CCNC(=O)c1ccc(C)c(Br)c1` was -0.707%; that for `COC(=O)C1=C(C)N(Cc2cccc(C(F)(F)F)c2)C(=NCc2ccccc2)NC1c1ccccc1C(F)(F)F` (stereo not drawn) was -15.6%.
The value for `COc1ccc(-c2cn3cccnc3n2)cc1` was 26.2%; that for `COc1ccc2c(c1)O/C(=C\c1ccccc1O)C2=O` was 39.8% (active); that for `COc1ccc(OCCCn2cccc2/C=C2/C(=N)N3OC(C)=CC3=NC2=O)cc1` was 21%.
As to `COC(=O)C1=C(C)N(Cc2cccc(C(F)(F)F)c2)C(=NCc2cccc(C(F)(F)F)c2)NC1c1ccccc1C(F)(F)F` (stereo not drawn), the activation was -4.8%.
In the case of `Fc1ccccc1-c1cc2cc3c(cc2cn1)OCO3` it was 40.7% (active); in that of `COC(=O)c1c(NC(C)=O)sc(C(=O)Nc2ccccc2OC)c1C`, -1.17%; in that of `Cc1ccc2c(c1)N(CC(=O)NCC1CCCO1)C(=O)CO2` (stereo not drawn), 6.02%.
For the compound `CC(C)(C)C(=O)CSc1nc2ccccc2o1`, the activation is 52.3% (active).
The value for `COc1ccc(C(=O)NCc2ccc(Cl)cc2)cc1S(=O)(=O)N1CCCC1` was -0.0405%; that for `O=C(Nc1ccc(Cl)c(C(F)(F)F)c1)C1Cc2c(-c3ccccc3Oc3ccccc3)ccnc2O1` (stereo not drawn) was -4.6%.
In the case of `CC(=O)Nc1cnc(-c2ccc(O)cc2C)cn1` it was -0.836%; in that of `COC(=O)[C@]12C[C@H](CC(=O)NCc3ccccc3)C(=O)N(CCC3=CCCCC3)C1=C[C@H](C(C)(C)C)O[C@@H]2C`, -7.29%; in that of `Cc1ccc(OC(=O)c2c(C)nn(-c3ccccc3)c2C)cc1`, 57.6% (active).
In the case of `Cc1sc2ncnc(N3CCC(C(=O)Nc4ccc(F)cc4Cl)CC3)c2c1C` it was -1.16%.
